“And” between values parts separate entries of the source, which are not always exact repeats. Equal entries are not always repeated. Records with an inconclusive call do not appear. The source made the active and inactive calls. Calls follow the shape of the dose curve; as a rule, active = well fitted inhibition curve with a large enough effect; inconclusive = small, poorly fitted or top-dose-only effect; inactive = flat fitted curve, though single readings scatter.
% is scaled to controls: 0 for no effect and ±100 for the full control effect; potency is read from the fitted curve at half-maximal effect.

This assay concerns CRL-7250. As to the kind of experiment: Cytotoxic Profiling of Annotated Libraries Using Quantitative High-Throughput Screening (AID 1296008). Also: nearly all actives have a fitted effect of over 60% in size. Conditions: Five cell lines viability, CellTiter-Glo ATP luminescence, 48-72 h; max response: active compounds read low. Summed up: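 Compounds were pin-transferred onto cells and incubated 48 or 72 hr at 37 degree Celsius, 95% humidity. CellTiter-Glo was added, plates sat 10 min at room temperature, then ATP-coupled luminescence was imaged as the viability read-out.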
(ATP-based viability assays read luminescence as a measure of living cells.)
Take `Cc1nc(C2CCCCC2)c(-c2ccc(S(N)(=O)=O)c(F)c2)o1`: the max response is -4.52% (inactive).

As to `COc1ccc([C@@H]2Sc3ccccc3NC(=O)[C@@H]2O)cc1`, the max response is -22.1% (inactive).

As for `CC[N+](CC)(CC)CCOC(=O)C(C1CCCC1)C1CCCC1`, the outcome was inactive.

For `C[C@@H](O[C@H]1OCCN(Cc2n[nH]c(=O)[nH]2)[C@H]1c1ccc(F)cc1)c1cc(C(F)(F)F)cc(C(F)(F)F)c1`, the max response is 4.27% (inactive).

Consider `CCN1CCN(c2cc(-c3ccc(F)cc3)c3c(n2)CCCCCC3)CC1`, for which the max response was 3.32% (inactive).

`CC1CC(=O)NN=C1c1ccc(NCC(C)(C)NCC(O)COc2cc(Cl)ccc2C#N)cc1` (centres undefined): the max response is -11.5% (inactive).

`CC(C)(C)c1ccc(C(=O)CCCCl)cc1`: the outcome was inactive.

With `Cc1cccc(N(C)C(=S)Oc2ccc3c(c2)C2CCC3C2)c1` (centres undefined), the Potency is 29.9 µM (active).

For `O=C(OCCN1CCOCC1)c1cccnc1Nc1cccc(C(F)(F)F)c1`, the max response is -4.59% (inactive).

Turning to `CCC(CN)=C(c1ccccc1)c1ccccc1`, the molecule was called inactive.

On to `CCC(=O)Oc1ccc2c(c1)CC[C@@H]1[C@@H]2CC[C@@]2(C)[C@H]1C[C@@H](OC(=O)CC)[C@@H]2OC(=O)CC`, for which the max response is -3.71% (inactive).

On to `C/C=C(/C(=C/C)c1ccc(OC(C)=O)cc1)c1ccc(OC(C)=O)cc1`, for which the max response was 0.166% (inactive).

Turning to `CC(C)OC(=O)c1cc2c(OCC(O)CNC(C)(C)C)cccc2[nH]1` (centres undefined), the max response is -22.1% (inactive).

For the molecule `CO/N=C(/C(=O)N[C@@H]1C(=O)N2C(C(=O)O)=C(Cn3nnc(C)n3)CS[C@H]12)c1csc(N)n1`, the max response is 4.76% (inactive).

With `CN(C)CCOC1=Cc2ccccc2Sc2ccc(Cl)cc21`, the max response is -2.09% (inactive).

`CCCN(CCC)C(=O)C(CCC(=O)OCCCN1CCN(CCOC(=O)Cc2c(C)n(C(=O)c3ccc(Cl)cc3)c3ccc(OC)cc23)CC1)NC(=O)c1ccccc1` (centres undefined): the max response is -6.96% (inactive).

In the case of `Cc1ccc(Cl)c(OCC(O)CNC(C)(C)C)c1` (centres undefined), the molecule was classed as inactive.

With `CCN1C(=O)c2ccccc2C1Nc1ccc(OCCN2CCCCC2)cc1` (centres undefined), the max response is -2.5% (inactive).

For the molecule `Nc1ncnc2n[nH]c(Nc3ccc(F)cc3)c12`, the Potency was 10.3 µM (active).

Regarding `COc1cc2nc(Cl)nc(N)c2cc1OC`, the call was inactive.

Take `CN(C)[C@@H]1C(=O)C(C(N)=O)=C(O)[C@@]2(O)C(=O)C3=C(O)c4c(O)cccc4C[C@H]3C[C@@H]12`: the max response was -0.669% (inactive).

Consider `CCCCNc1ccc(C(=O)OCCN(CC)CC)cc1`, for which the max response was -6.06% (inactive).

For the molecule `Cc1c(C)c2c(c(C)c1OC(=O)CCC(=O)OCCO)CC[C@@](C)(CCC[C@H](C)CCC[C@H](C)CCCC(C)C)O2`, the max response is -109% (inactive).

Regarding `Cc1ccc(CCn2c3c(c4cc(Cl)ccc42)CN(C)CC3)cn1`, the max response was -3.39% (inactive).

On to `Cc1nn(-c2ccccc2)c(C)c1/C=N/N1CCN(Cc2ccccc2)CC1`, for which the max response was 4.78% (inactive).

On to `CC1CCCCN1CCCOC(=O)c1ccc(OC2CCCCC2)cc1` (centres undefined), for which the max response is -16.2% (inactive).

Take `CCCC(=O)c1cc(O)c(O)cc1O`: the max response is -22.6% (inactive).

For the molecule `c1ccc(C(O[C@H]2CCCN(CCc3ccc4c(c3)OCO4)C2)c2ccccc2)cc1`, the max response was -1.12% (inactive).

With `COC(=O)C1=C(C)NC(C)=C(C(=O)OCCc2ccc(N3CCN(C(c4ccccc4)c4ccccc4)CC3)cc2)C1c1cccc([N+](=O)[O-])c1` (centres undefined), the max response was -8.49% (inactive).

`CC(=O)[C@@]1(O)CC[C@H]2[C@@H]3C[C@H](C)C4=CC(=O)CC[C@]4(C)[C@H]3CC[C@@]21C`: the max response was -14.2% (inactive).

In the case of `O=C(NO)c1ccccc1`, the max response was -19.7% (inactive).

Take `CN1CC[C@H](c2c(O)cc(O)c3c(=O)cc(-c4ccccc4Cl)oc23)[C@H](O)C1`: the Potency is 0.266 µM (active).

`CC(=O)OC/C=C(C)/C=C/C=C(C)/C=C/C1=C(C)CCCC1(C)C`: the max response is 0.956% (inactive).

As for `CCCC(=O)O[C@]1(C(=O)CCl)[C@@H](C)C[C@H]2[C@@H]3CCC4=CC(=O)C=C[C@]4(C)[C@@]3(F)C(=O)C[C@@]21C`, the max response was -8.55% (inactive).

As to `CN(C)CCOC(c1ccccc1)c1ccc(Br)cc1` (centres undefined), the max response is -20.9% (inactive).

As for `CCN(CC)CCOc1ccc(/C(=C(\Cl)c2ccccc2)c2ccccc2)cc1`, the max response is -10.3% (inactive) and -19.3% (inactive).

For the molecule `CCOC(=O)[C@H](CCc1ccccc1)N[C@@H](C)C(=O)N(CC(=O)O)C1Cc2ccccc2C1`, the max response is 0.8% (inactive).

With `CN(C)c1cc2c(Nc3ccc4c(cnn4Cc4ccccc4)c3)ncnc2cn1`, the max response is -15% (inactive).

Turning to `CC(C)Cc1ccc(C(C)C(=O)OCc2ccccn2)cc1` (centres undefined), the max response was -2.57% (inactive).

Source of the values: PubChem BioAssay (NCATS).
